# Assay results as given in PubChem BioAssay AID686979 (National Center for Advancing Translational Sciences (NCATS), 2013).
# The campaign covered roughly 420,000 compounds. About 50,000 (12%) were called active. Where a call stands in place of a potency, no number is given. Not shown: some 26% with an inconclusive outcome. The call rests on the fitted dose curve; in most records, active means well fitted inhibition curve with a large enough effect; inconclusive means small, poorly fitted or top-dose-only effect; inactive means flat fitted curve, though single readings scatter. This excerpt belongs to a sample that is enriched for actives.
# Assay: qHTS for Inhibitors of human tyrosyl-DNA phosphodiesterase 1 (TDP1): qHTS in cells in presence of CPT; further: nearly all actives have a fitted effect of over 55% in size
# Details: chicken DT40 Tdp1-/-;hTDP1 cells + 20 nM CPT, ATP luminescence, 48 h; series mostly up to 46.2 µM
# Text: Human tyrosyl-DNA phosphodiesterase 1 (TDP1) is a novel repair gene, and we propose to use it as a new target for anticancer drug development. TDP1 is not an essential protein, but under treatment with topoisomerase I poison (camptothecin: CPT), TDP1 works as a critical factor for cell survival. To directly identify novel TDP1 inhibitors active in a cellular environment, we have knocked-out the Tdp1 gene in chicken DT40 cells (Tdp1-/-) and generated a complemented counterpart cells that contains a stable transfection of the human TDP1 gene (Tdp1-/-;hTDP1 cells). For the primary screen, Tdp1-/-;hTDP1 cells will be exposed to small molecules in the presence or absence of CPT, and their growth kinetics will be evaluated after 48 hours by measuring ATP activity. […] The hit compounds will then be evaluated in the presence or absence of CPT using Tdp1-/- cells. […] In tertiary assays, biochemical gel-based assays will be used to assess whether the hit compounds specifically target TDP1. To this end, we have screened this cell line against the MLSMR in two primary screens. In one screen we add CPT and in the other we screen in the absence of CPT; this AID represents the screen where CPT was present. NIH Chemical Genomics Center [NCGC] NIH Molecular Libraries Probe Centers Network [MLPCN] MLPCN Grant: MH095538 Assay Submitter (PI): Yves Pommier, NCI
# DT40-hTDP1 cells with 20 nM Camptothecin (add 20 microL of 1 mM CPT stock in 1 L of cell culture medium) were dispensed at 400 cells/5microL/well in tissue culture treated 1536-well white wall/solid bottom assay plates (Greiner Bio-One North America, NC, U.S.A.) using a Multidrop Combi 8 channel dispenser (Thermo Fisher, Waltham, MA, USA). 23 nL compounds and controls were transferred using the pin tool (Kalypsys, San Diego, CA, USA) to the assay plates. The assay plates were then incubated at 37 masculineC for a minimum 48 hr. Three microL of Cell Titer Glo solution was added to the plates and incubated at RT in dark for 30 min. Luminescence was read using ViewLux (Perkin Elmer) with 1 sec exposure slow speed, high gain and 2x binning.
# Potency means the concentration at half of the fitted maximal effect.
row,Compound,Potency
1,CCCCC1(C(=O)OCC)NC(c2ccc(O)cc2)C2C(=O)N(c3ccccc3)C(=O)C21 (stereo unspecified),14.6 µM (active)
2,SCc1nc2ccc(Cl)cc2[nH]1,5.62 µM (active)
3,O=S1(=O)CCOC[C@H](CC2CCCCC2)N1Cc1ccc(F)cc1,2.51 µM (active)
4,COCC(=O)Nc1c(I)c(C(=O)NCC(O)CO)c(I)c(C(=O)N(C)CC(O)CO)c1I (stereo unspecified),inactive
5,O=C(Nc1cccnc1Cl)c1cc(-c2cccc(Cl)c2)on1,inactive
6,O=C(NN=Cc1ccc2c(c1)CCC2)c1ccccc1O,inactive
7,CCCc1c(C(=O)O)cnn1-c1ccc(Cl)cc1,inactive
8,O=C(N/N=C/c1ccc(O)c2ccccc12)c1cccnc1,inactive
9,CCn1cc(C(=O)NCCO)c(=O)c2cc(F)c(N3CCN(C)CC3)cc21,inactive
10,COc1cccc(NC(=O)C2C(c3ccccc3)C2(Cl)Cl)c1 (stereo unspecified),29.1 µM (active)
11,CCOC(=O)c1cccc(NC(=O)CCc2nnc3ccc(N4CCOCC4)nn23)c1,inactive
12,O=S(=O)(O)c1nc2ccccc2n1Cc1ccc(Cl)cc1,inactive
13,COc1ccc(C(=O)OCC(=O)Nc2ccc3[nH]c(=O)[nH]c3c2)c(OC)c1OC,inactive
14,O=C(O)c1cccc(N=NN2CCCCCC2)c1,inactive
15,CCOc1ccccc1NC(=O)C1CCCN(C(=O)Nc2ccccc2)C1 (stereo unspecified),inactive
16,Cc1ccc2c(C)c(C(=O)N3CCC(N4CCC(C(=O)NC5CC5)CC4)CC3)oc2c1,inactive
17,Cc1ccc2c(c1)C(O)(CC(=O)c1cccc(-n3cccc3)c1)C(=O)N2 (stereo unspecified),inactive
18,CCN1CCN(CC(=O)Nc2sc3c(c2C#N)CCC3)CC1,inactive
19,CC1CCCC(C)N1C(=O)COC(=O)COc1ccccc1C#N (stereo unspecified),inactive
20,COc1cccc(-c2ccc3c(c2)N(Cc2ccccc2OC)C(=O)C(C)S3)c1 (stereo unspecified),25.9 µM (active)
21,NS(=O)(=O)c1ccc(-c2ccc(/C=C3\SC(=O)NC3=O)o2)cc1,inactive
22,CC(C)CC(=O)NC(=S)Nc1ccc(F)cc1F,inactive

row,Compound,Potency
1,O=C(O)c1ccccc1C(=O)NC1=NN(c2ccccc2)CC1,inactive
2,COc1ccc(C)cc1Nc1n[n+](-c2ccccc2)c(-c2cccc(Cl)c2Cl)s1,13 µM (active)
3,COc1cc(OC)cc(-c2sc3ccc(OC)cc3c2-c2ccc3cc[nH]c3c2)c1,inactive
4,COCCCn1c(SCC(=O)NC2CCCC2)nnc1-c1ccccc1,inactive
5,C=CCC(C(=O)c1ccccc1)[N+](C)(C)CC=C (stereo unspecified),inactive
6,COc1ccc(C(=O)CSc2nc(C)cc(C)n2)cc1[N+](=O)[O-],inactive
7,CC1CCN(S(=O)(=O)c2ccc3ncn(CC(=O)N(C)C4CCCCC4)c(=O)c3c2)CC1,inactive
8,CS(=O)(=O)c1ccc(C(=O)NNC(=O)c2cccs2)cc1,inactive
9,CC(C)(C)NC(=O)C(c1ccc(Cl)cc1)N(CCO)C(=O)c1snc(C(N)=O)c1N (stereo unspecified),13 µM (active)
10,CC(C)CN(Cc1c(O)ccc2c(=O)c(-c3ccccc3)coc12)CC(C)C,5.17 µM (active)
11,O=C(CCC1CCCN(Cc2ccc(O)c(Cl)c2)C1)NCc1ccccc1F (stereo unspecified),inactive
12,C=CCNC(=O)COC(=O)c1ccccc1C(=O)N(C)C1CCCCC1,inactive
13,CSc1ccc(NC(=O)Cn2nnnc2-c2ccccc2F)cc1,inactive
14,COc1ccccc1N1CCN(C(=O)c2ccc(NC3=NC4CS(=O)(=O)CC4S3)cc2)CC1 (stereo unspecified),inactive
15,O=C(NC1CCCCC1)c1ccc(Cn2c(SCc3ccccc3)nc3cccnc32)cc1,inactive
16,CC(C)=CCN1CCN(CCCc2ccccc2)CC1CCO (stereo unspecified),inactive
17,CCn1c(SCC(=O)N2CCCC2=O)nc2ccccc21,inactive
18,CC(C)OCCCNC(=O)CNC(=O)c1cccs1,inactive
19,CCC(CC)C(=O)N1CCN(c2cccc(C)c2C)CC1,14.6 µM (active)
20,Cc1cccn2c(=O)c3cc(C(=O)NC4CCCCC4)sc3nc12,inactive
21,COc1ccc(S(=O)(=O)N2CCN(CC(=O)N3CCOCC3)CC2)cc1OC,inactive
22,CC1CCN(CC(=O)Nc2nccs2)CC1,inactive

row,Compound,Potency
1,Cc1c(CNC2CCCCC2)c(C(=O)O)c(C)n1Cc1cccc(Cl)c1,inactive
2,NS(=O)(=O)c1ccc(NC(=O)COc2ccc(S(=O)(=O)NC3CCCCC3)cc2)cc1,inactive
3,COc1cc(C(=O)NCCOC(=O)c2cccc(N(C)C)c2)cc(OC)c1OC,inactive
4,CCc1ccc(C2C(C#N)=C(N)Oc3n[nH]c(CC(=O)OC)c32)cc1 (stereo unspecified),inactive
5,COc1ccc(CNS(=O)(=O)c2cc3c4c(c2)CCN4C(=O)CC3)cc1,inactive
6,CCN(CC)c1ccc(/C=N/Nc2nc(C)cc(C)n2)c(O)c1,4.11 µM (active)
7,COc1ccc(NC(=O)C2COc3ccccc3O2)cc1 (stereo unspecified),inactive
8,CC(C)(C)c1ccc(SCCc2ccncc2)cc1,18.4 µM (active)
9,OC(COc1ccc2ccccc2c1)CN1CCOCC1 (stereo unspecified),inactive
10,COC(=O)c1sc(C(F)(F)F)c(-c2ccccc2)c1S(=O)(=O)N(C)C,inactive
11,C=CCC1=C/C(=C\c2c(N)n3nc(CC(=O)N4CCOCC4)sc3nc2=O)C=C(OC)C1=O,inactive
12,Cc1ccc(N(C)C(=O)C2CCN(S(=O)(=O)c3ccc4c(c3)CCCN4C(=O)C3CCC3)CC2)cc1,23.1 µM (active)
13,C/C(Cn1nnc2ccccc21)=N\OC(=O)c1cc(F)c(F)cc1Cl,inactive
14,CCN(CC)Cc1cc(C(C)=O)ccc1O,inactive
15,COCCNC(=O)C(OC(=O)c1cccs1)c1ccc(F)cc1 (stereo unspecified),inactive
16,O=C(CSc1ncccn1)NCCc1ccccc1,inactive
17,COc1ccc(Cc2nc(-c3ccccn3)no2)cc1OC,inactive
18,Cc1ccc(S(=O)(=O)Nc2nc(C)cc(-n3nc(C)cc3C)n2)cc1,inactive
19,Cc1cc(NC(=O)CS(=O)(=O)c2cn(C)c3ccccc23)no1,inactive
20,O=C(Nc1cc(Cl)ccc1N1CCOCC1)c1ccc(N2CCCC2=O)cc1,inactive
21,CCOC(=O)C1(Cc2cccc(OC)c2)CCCN(S(=O)(=O)c2cccnc2)C1 (stereo unspecified),inactive
22,Cc1cc(NS(=O)(=O)c2ccc(NC(=O)c3ccccc3C)cc2)nc(C)n1,inactive

row,Compound,Potency
1,Cn1cc(S(=O)(=O)N2CCC(Cc3ccccc3)CC2)c(=O)n(C)c1=O,inactive
2,OC(COCc1ccco1)CN1CCN(c2ccccc2)CC1 (stereo unspecified),inactive
3,COc1ccccc1OCC(=O)Nc1c2c(nn1-c1ccc(F)cc1)CS(=O)(=O)C2,inactive
4,O=C(c1ccco1)N1CCN(C(=O)C2CCCN(S(=O)(=O)c3cccc4nsnc34)C2)CC1 (stereo unspecified),inactive
5,O=C(COC(=O)CNS(=O)(=O)c1ccc(F)c(F)c1F)NC1CCCC1,inactive
6,Cc1cccc(NC(c2cccc(F)c2)c2ccc3ccc(C)nc3c2O)n1 (stereo unspecified),8.2 µM (active)
7,COc1ccc(OC)c(NC(=O)c2sc3nc(C)cc(C)c3c2N)c1,inactive
8,Nc1ccc(S(=O)(=O)NC(=O)c2ccccc2)cc1,inactive
9,COc1ccc(CNC(=O)COC(=O)C(CCSC)N2C(=O)c3ccccc3C2=O)cc1 (stereo unspecified),inactive
10,COc1ccc(C2CC(=O)Oc3ccc(C(C)(C)C)cc32)cc1 (stereo unspecified),inactive
11,CCc1cccc(NC(=O)c2cnc(N3CCOCC3)c3ccccc23)c1,20.6 µM (active)
12,C/C(=N\Nc1ccc(Cl)nn1)c1ccccc1O,0.58 µM (active)
13,CCOCCCN1C(=O)C2C(C(=O)Nc3ccc(OCC)cc3)C3C=CC2(O3)C1C(=O)NC1CCCCC1 (stereo unspecified),inactive
14,CC(C(=O)N1CCN(c2ccccc2F)CC1)c1ccc([N+](=O)[O-])cc1 (stereo unspecified),inactive
15,COc1ccc([C@H]2N[C@]3(CCCN(Cc4ccco4)C3=O)[C@H]3C(=O)N(C)C(=O)[C@@H]23)cc1,inactive
16,CC(C)CNC(=O)CC(c1ccccc1)c1c(O)ccc2ccccc12 (stereo unspecified),inactive
17,CCCCCc1c(Cc2ccccc2)ncn1CCc1ccccc1OC,2.59 µM (active)
18,Cc1ccc(C)c(NC(=O)COC(=O)Cn2c(C)csc2=O)c1,inactive
19,O=C(Nc1cc2c3c(c1)CC(=O)N3CCC2)c1ccccc1F,inactive
20,Cc1ccc(C(=O)Nc2nc3ccc(Cl)cc3s2)o1,inactive
21,Cc1onc(-c2ccccc2Cl)c1C(=O)NCCn1ccc2ccccc21,inactive
22,CCNC(=O)COc1cc(C)c(Br)c(C)c1,inactive

row,Compound,Potency
1,O=C(NC(=O)c1ccccc1)NC(=O)c1ccccc1,inactive
2,CCOC(=O)N1CCN(C(=O)C2CCN(c3ncnc4c3sc3cccc(F)c34)CC2)CC1,8.2 µM (active)
3,CC12CCC(=O)N1C(C(=O)Nc1ccc(F)c(F)c1F)CS2 (stereo unspecified),inactive
4,OCC1(CCc2ccccc2)CCN(Cc2ccc3nsnc3c2)CC1,inactive
5,CN(CCc1ccccc1)C(=O)c1cccc(NC(=O)Cc2cccc(NC(=O)C3CCCN(C(=O)CCc4ccccc4)C3)c2)c1 (stereo unspecified),14.6 µM (active)
6,CCCOC(=O)c1[nH]c2c(c1C)C(=O)CC(c1cccs1)C2 (stereo unspecified),0.58 µM (active)
7,Cc1ccc(NS(=O)(=O)c2ccc(N/N=C/c3ccccc3OCC(=O)O)c([N+](=O)[O-])c2)c(C)c1,inactive
8,Cc1ccc2c(=O)cc(C(=O)NCCc3ccc(S(N)(=O)=O)cc3)oc2c1C,inactive
9,Cc1ccc(C)c(Nc2nnc(-c3ccc(C)c(S(=O)(=O)N4CCCCC4)c3)c3ccccc23)c1,4.11 µM (active)
10,CCCc1c(C)nc2scc(-c3ccc(Cl)cc3)n2c1=O,inactive
11,COc1ccc(OCCCn2c(C3CC(=O)N(c4ccc(F)cc4)C3)nc3ccccc32)cc1 (stereo unspecified),18.4 µM (active)
12,Cc1cc(C)c(C#N)c(SCC(=O)N(CC(C)C)C2CCS(=O)(=O)C2)n1 (stereo unspecified),inactive
13,O=C(COC(=O)c1ccccn1)Nc1cccc2ccccc12,inactive
14,COCCC(=O)N1CCC(Oc2ccc(C(=O)NCc3ccon3)cc2)CC1,inactive
15,O=C(NCc1ccco1)/C(=C/c1cccc([N+](=O)[O-])c1)NC(=O)c1ccco1,inactive
16,COc1ccc(N=C(C)c2sc3ccccc3c2O)cc1,inactive
17,Cc1noc(C)c1NC(=O)Nc1ccc2c(c1)C(=O)N([C@H](C)CO)C[C@H](C)[C@@H](CN(C)C(=O)Nc1ccc(C(F)(F)F)cc1)O2,inactive
18,COc1cc(NS(=O)(=O)c2ccc(NC(C)=O)cc2)cc(OC)c1,14.6 µM (active)
